# The entries come from a sample that favours the strongest signals as a whole.
# B1: SSA (Sclerotinia sclerotiorum), A7XUK7 (protein)
# chain: MGFKGVGTYEIVPYQAPSLNLNAWEGKLEPGAVVRTYTRGDKPSDNAKWQVALVAGSGDSAEYLIINVHSGYFLTATKENHIVSTPQISPTDPSARWTIKPATTHQYEVFTINNKVSELGQLTVKDYSTHSGADVLSASAKTADNQKWYFDAK
# B2: HA-00510 (Pseudomonas aeruginosa), Q02V39_PSEAB (protein)
# chain: GVPIVNIATPNGAGLSNNHFRDYNVGANGLILNNATGKTQGTQLGGIILGNPNLKGQAAQVILNQVTGGNRSTLAGYTEVAGQSARVIVANPHGITCQGCGFINTPRATLTTGKPIMDGQRLERFQVDGGDIVVEGAELNVGNLEQFDLITRSAKLNAKLYAKNLNIVTGRNDVQADSLQATPRAADGSEKPQLAIDSSALGGMYAGAIRLVGTEQGVGVKLAGDMAASGGDIRIDASGKLSLAQASSQGDLKIAAQAVELNGKTYAGGSAEIRSAEELVNRQS
# Assays:
# Assay in all cases: glycan array binding signal (z-score within array); higher = stronger binding
# Conditions in all cases: glycan notation: IUPAC condensed, linker removed
# Fuc(a1-2)Gal(b1-4)GlcNAc = target: Fuc(a1-2)Gal(b1-4)GlcNAc
# Method in brief: (§1)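 Negative Z-scores can be read as non-binding. The Z-score is calculated within each array and then averaged across arrays of one protein sequence at different concentrations or buffers and across linkers. Arrays, 3228 in all, were curated from the Consortium for Functional Glycomics database and kept only where the protein sequence was available.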
# [1] = target: Fuc(a1-2)Gal(b1-4)[Fuc(a1-3)]GlcNAc(b1-2)Man(a1-3)[Fuc(a1-2)Gal(b1-4)[Fuc(a1-3)]GlcNAc(b1-2)Man(a1-6)]Man(b1-4)GlcNAc(b1-4)GlcNAc
# Method in brief: as §1
# [2] = target: Fuc(a1-2)Gal(b1-4)[Fuc(a1-3)]GlcNAc(b1-3)Gal(b1-4)[Fuc(a1-3)]GlcNAc
# Method in brief: as §1
# [3] = target: Fuc(a1-2)[Gal(a1-3)]Gal(b1-3)GlcNAc(b1-2)Man(a1-3)[Fuc(a1-2)[Gal(a1-3)]Gal(b1-3)GlcNAc(b1-2)Man(a1-6)]Man(b1-4)GlcNAc(b1-4)GlcNAc
# Method in brief: as §1
# [4] = target: Fuc(a1-2)[Gal(a1-4)]Gal(b1-4)GlcNAc
# Method in brief: as §1
# [5] = target: Fuc(a1-2)[GalNAc(a1-3)]Gal(b1-4)Glc
# Method in brief: as §1
# [6] = target: Fuc(a1-2)[GalNAc(a1-4)]Gal(b1-4)GlcNAc
# Method in brief: as §1
# Gal(a1-3)Gal(b1-3)GlcNAc = target: Gal(a1-3)Gal(b1-3)GlcNAc
# Method in brief: as §1
# Gal(a1-3)GalNAc = target: Gal(a1-3)GalNAc
# Method in brief: as §1
# [7] = target: Gal(b1-4)GlcNAc(b1-3)Gal(b1-4)GlcNAc(b1-3)Gal(b1-4)GlcNAc
# Method in brief: as §1
# Gal6S(b1-4)GlcNAc6S = target: Gal6S(b1-4)GlcNAc6S
# Method in brief: as §1
# GalNAc(a1-3)Gal = target: GalNAc(a1-3)Gal
# Method in brief: as §1
# GalNAc(b1-3)Gal = target: GalNAc(b1-3)Gal
# Method in brief: as §1
# [8] = target: GalNAc(b1-3)Gal(a1-4)Gal(b1-4)GlcNAc
# Method in brief: as §1
# [9] = target: GalNAc(b1-3)Gal(a1-4)Gal(b1-4)GlcNAc(b1-3)Gal(b1-4)Glc
# Method in brief: as §1
# GalNAc(b1-4)GlcNAc = target: GalNAc(b1-4)GlcNAc
# Method in brief: as §1
# Glc(a1-6)Glc(a1-6)Glc = target: Glc(a1-6)Glc(a1-6)Glc
# Method in brief: as §1
# [10] = target: GlcNAc(a1-4)Gal(b1-4)GlcNAc(b1-3)Gal(b1-4)[Fuc(a1-3)]GlcNAc(b1-3)Gal(b1-4)[Fuc(a1-3)]GlcNAc
# Method in brief: as §1
# [11] = target: GlcNAc(b1-3)Gal(b1-4)GlcNAc(b1-3)Gal(b1-4)GlcNAc
# Method in brief: as §1
# [12] = target: GlcNAc(b1-3)[GlcNAc(b1-6)]GlcNAc(b1-4)GlcNAc
# Method in brief: as §1
# [13] = target: GlcNAc(b1-6)Gal(b1-4)GlcNAc
# Method in brief: as §1
# Man(a1-2)Man(a1-3)Man = target: Man(a1-2)Man(a1-3)Man
# Method in brief: as §1
# [14] = target: Neu5Ac(a2-3)Gal(b1-3)GalNAc(b1-3)Gal(a1-4)Gal(b1-4)Glc
# Method in brief: as §1
# Neu5Ac(a2-3)Gal(b1-4)Glc = target: Neu5Ac(a2-3)Gal(b1-4)Glc
# Method in brief: as §1
# [15] = target: Neu5Ac(a2-3)Gal(b1-4)GlcNAc(b1-2)Man(a1-3)[GlcNAc(b1-2)Man(b1-4)GlcNAc(b1-2)Man(a1-6)]Man(b1-4)GlcNAc(b1-4)GlcNAc
# Method in brief: as §1
# [16] = target: Neu5Ac(a2-3)Gal(b1-4)GlcNAc(b1-3)Gal(b1-4)[Fuc(a1-3)]GlcNAc
# Method in brief: as §1
# [17] = target: Neu5Ac(a2-6)Gal(b1-4)GlcNAc(b1-2)Man(a1-3)[GlcNAc(b1-2)Man(a1-6)]Man(b1-4)GlcNAc(b1-4)GlcNAc
# Method in brief: as §1
# Neu5Ac(a2-8)Neu5Ac = target: Neu5Ac(a2-8)Neu5Ac
# Method in brief: as §1
# [18] = target: Neu5Ac(b2-6)Gal(b1-4)GlcNAc
# Method in brief: as §1
# [19] = target: Neu5Gc(a2-3)Gal(b1-4)GlcNAc
# Method in brief: as §1
# [20] = target: Fuc(a1-2)Gal(b1-4)GlcNAc(b1-2)[Fuc(a1-2)Gal(b1-4)GlcNAc(b1-4)]Man(a1-3)[Fuc(a1-2)Gal(b1-4)GlcNAc(b1-2)Man(a1-6)]Man(b1-4)GlcNAc(b1-4)GlcNAc
# Method in brief: as §1
# [21] = target: Fuc(a1-2)Gal(b1-4)[Fuc(a1-3)]GlcNAc
# Method in brief: as §1
# [22] = target: Fuc(a1-2)Gal6S(b1-3)GlcNAc
# Method in brief: as §1
# [23] = target: Fuc(a1-2)[Gal(a1-3)]Gal(b1-3)GlcNAc(b1-6)GalNAc
# Method in brief: as §1
# [24] = target: Fuc(a1-2)[GalNAc(a1-3)]Gal(b1-3)GlcNAc(b1-3)GalNAc
# Method in brief: as §1
# Fuc(a1-3)GlcNAc = target: Fuc(a1-3)GlcNAc
# Method in brief: as §1
# Gal(a1-3)Gal(b1-4)GlcNAc = target: Gal(a1-3)Gal(b1-4)GlcNAc
# Method in brief: as §1
# [25] = target: Gal(a1-3)[Gal(a1-4)]Gal(b1-4)GlcNAc
# Method in brief: as §1
# Gal(b1-2)Gal = target: Gal(b1-2)Gal
# Method in brief: as §1
# [26] = target: Gal(b1-3)GlcNAc(b1-3)Gal(b1-4)GlcNAc(b1-6)[Gal(b1-3)GlcNAc(b1-3)]Gal(b1-4)Glc
# Method in brief: as §1
# [27] = target: Gal(b1-4)GlcNAc(b1-2)Man(a1-3)Man(b1-4)GlcNAc(b1-4)GlcNAc
# Method in brief: as §1
# [28] = target: Gal(b1-4)GlcNAc(b1-2)[Gal(b1-4)GlcNAc(b1-4)]Man(a1-3)[GlcNAc(b1-4)][Gal(b1-4)GlcNAc(b1-2)[Gal(b1-4)GlcNAc(b1-6)]Man(a1-6)]Man(b1-4)GlcNAc(b1-4)GlcNAc
# Method in brief: as §1
# [29] = target: Gal(b1-4)GlcNAc(b1-3)Gal(b1-4)GlcNAc(b1-2)Man(a1-3)[Gal(b1-4)GlcNAc(b1-3)Gal(b1-4)GlcNAc(b1-2)Man(a1-6)]Man(b1-4)GlcNAc(b1-4)GlcNAc
# Method in brief: as §1
# [30] = target: Gal(b1-4)GlcNAc(b1-3)Gal(b1-4)GlcNAc(b1-3)GalNAc
# Method in brief: as §1
# [31] = target: Gal(b1-4)GlcNAc(b1-3)Gal(b1-4)GlcNAc(b1-3)[Gal(b1-4)GlcNAc(b1-3)Gal(b1-4)GlcNAc(b1-6)]GalNAc
# Method in brief: as §1
# Gal(b1-6)Gal = target: Gal(b1-6)Gal
# Method in brief: as §1
# Gal3S(b1-4)Glc = target: Gal3S(b1-4)Glc
# Method in brief: as §1
# Gal3S(b1-4)GlcNAc = target: Gal3S(b1-4)GlcNAc
# Method in brief: as §1
# [32] = target: Gal3S(b1-4)[Fuc(a1-3)]Glc6S
# Method in brief: as §1
# Gal3S4S(b1-4)GlcNAc = target: Gal3S4S(b1-4)GlcNAc
# Method in brief: as §1
# Gal6S(b1-4)GlcNAc = target: Gal6S(b1-4)GlcNAc
# Method in brief: as §1
# [33] = target: GalNAc(b1-3)Gal(a1-6)Gal(b1-4)Glc
# Method in brief: as §1
# [34] = target: GalNAc(b1-4)GlcNAc(b1-2)Man
# Method in brief: as §1
# [35] = target: Glc(a1-4)Glc(a1-4)Glc(a1-4)Glc
# Method in brief: as §1
# [36] = target: GlcNAc(b1-3)Gal(b1-4)GlcNAc(b1-2)[GlcNAc(b1-3)Gal(b1-4)GlcNAc(b1-6)]Man(a1-6)[GlcNAc(b1-3)Gal(b1-4)GlcNAc(b1-2)Man(a1-3)]Man(b1-4)GlcNAc(b1-4)GlcNAc
# Method in brief: as §1
# [37] = target: GlcNAc(b1-3)Gal(b1-4)GlcNAc(b1-3)Gal(b1-4)GlcNAc(b1-2)Man(a1-3)[GlcNAc(b1-3)Gal(b1-4)GlcNAc(b1-3)Gal(b1-4)GlcNAc(b1-2)Man(a1-6)]Man(b1-4)GlcNAc(b1-4)GlcNAc
# Method in brief: as §1
# [38] = target: GlcNAc(b1-3)Gal(b1-4)GlcNAc(b1-3)[GlcNAc(b1-3)Gal(b1-4)GlcNAc(b1-3)]GalNAc
# Method in brief: as §1
binder,measurement,setting,value
B1,glycan array binding signal (z-score),Fuc(a1-2)Gal(b1-4)GlcNAc,-0.112
same,glycan array binding signal (z-score),[1],-0.173
same,glycan array binding signal (z-score),[2],-0.407
same,glycan array binding signal (z-score),[3],-0.312
same,glycan array binding signal (z-score),[4],-0.198
same,glycan array binding signal (z-score),[5],-0.1
same,glycan array binding signal (z-score),[6],3.68
same,glycan array binding signal (z-score),Gal(a1-3)Gal(b1-3)GlcNAc,-0.253
same,glycan array binding signal (z-score),Gal(a1-3)GalNAc,0.053
same,glycan array binding signal (z-score),[7],-0.142
same,glycan array binding signal (z-score),Gal6S(b1-4)GlcNAc6S,0.403
same,glycan array binding signal (z-score),GalNAc(a1-3)Gal,6.1
same,glycan array binding signal (z-score),GalNAc(b1-3)Gal,3
same,glycan array binding signal (z-score),[8],4.61
same,glycan array binding signal (z-score),[9],6.97
same,glycan array binding signal (z-score),GalNAc(b1-4)GlcNAc,5.32
same,glycan array binding signal (z-score),Glc(a1-6)Glc(a1-6)Glc,-0.343
same,glycan array binding signal (z-score),[10],0.158
same,glycan array binding signal (z-score),[11],-0.207
same,glycan array binding signal (z-score),[12],-0.467
same,glycan array binding signal (z-score),[13],-0.344
same,glycan array binding signal (z-score),Man(a1-2)Man(a1-3)Man,-0.3
same,glycan array binding signal (z-score),[14],-0.295
same,glycan array binding signal (z-score),Neu5Ac(a2-3)Gal(b1-4)Glc,-0.186
same,glycan array binding signal (z-score),[15],-0.291
same,glycan array binding signal (z-score),[16],-0.158
same,glycan array binding signal (z-score),[17],-0.226
same,glycan array binding signal (z-score),Neu5Ac(a2-8)Neu5Ac,-0.215
same,glycan array binding signal (z-score),[18],-0.415
same,glycan array binding signal (z-score),[19],-0.366
B2,glycan array binding signal (z-score),Fuc(a1-2)Gal(b1-4)GlcNAc,0.548
same,glycan array binding signal (z-score),[20],1.8
same,glycan array binding signal (z-score),[21],-0.457
same,glycan array binding signal (z-score),[22],-1.39
same,glycan array binding signal (z-score),[23],-0.268
same,glycan array binding signal (z-score),[4],0.219
same,glycan array binding signal (z-score),[24],2.45
same,glycan array binding signal (z-score),Fuc(a1-3)GlcNAc,0.219
same,glycan array binding signal (z-score),Gal(a1-3)Gal(b1-4)GlcNAc,0.209
same,glycan array binding signal (z-score),[25],0.326
same,glycan array binding signal (z-score),Gal(b1-2)Gal,-0.657
same,glycan array binding signal (z-score),[26],0.121
same,glycan array binding signal (z-score),[27],-0.221
same,glycan array binding signal (z-score),[28],0.347
same,glycan array binding signal (z-score),[29],6.41
same,glycan array binding signal (z-score),[30],3.26
same,glycan array binding signal (z-score),[31],3.88
same,glycan array binding signal (z-score),Gal(b1-6)Gal,-0.435
same,glycan array binding signal (z-score),Gal3S(b1-4)Glc,0.114
same,glycan array binding signal (z-score),Gal3S(b1-4)GlcNAc,-0.217
same,glycan array binding signal (z-score),[32],0.258
same,glycan array binding signal (z-score),Gal3S4S(b1-4)GlcNAc,-0.526
same,glycan array binding signal (z-score),Gal6S(b1-4)GlcNAc,-0.516
same,glycan array binding signal (z-score),[33],-0.551
same,glycan array binding signal (z-score),[34],-1.01
same,glycan array binding signal (z-score),[35],0.18
same,glycan array binding signal (z-score),[10],0.682
same,glycan array binding signal (z-score),[36],0.061
same,glycan array binding signal (z-score),[37],4.3
same,glycan array binding signal (z-score),[38],-0.255

# From the supplement of paper PMC8728848
